In PubChem BioAssay AID504408 (Broad Institute, 2011):
The campaign covered roughly 300,000 compounds. About 5,200 (1.7%) were called active.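 The calls were made as follows: active = mean replicate activation of at least 50% with a set share of replicates each reaching 50%; inconclusive = only one of those two conditions met; inactive = mean below 50% and too few replicates reaching it.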 The list comes from a sample in which actives are over-represented; it also holds similar structures and randomly drawn compounds.

Assay: HSF-1 activators, primary screen, NIH3T3-HGL cells, MG132 stress, luminescence, single point (AID 504408);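 also: 0% = median of the neutral control wells and 100% = twice that signal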
Settings: NIH3T3-HGL HSF-1 luciferase reporter, MG132, 8 h; at 9 µM; active compounds read high; 100% = twice DMSO control signal

| Structure (SMILES) | activation |
| --- | --- |
| CN1CCN(S(=O)(=O)c2ccc(Nc3ccc(F)cc3)nc2)CC1 | -7% (inactive) |
| NC1=NC(c2ccc([N+](=O)[O-])cc2)N(c2ccc(F)cc2)C(N)=N1 (stereo not drawn) | -0.817% (inactive) |
| COc1ccc(C(=O)n2nc(-c3ccc(C)cc3)nc2N)cc1OC | -1.25% (inactive) |
| O=C(COC(=O)c1ncc(Cl)c(Cl)c1Cl)NNC(=O)c1ccccc1 | 3.3% (inactive) |
| COc1ccc(F)cc1S(=O)(=O)NCC(c1ccc2c(c1)OCO2)N1CCN(C)CC1 (stereo not drawn) | 7.05% (inactive) |
| Cc1c(C(=O)OCC(=O)N2CCCC2=O)oc2ccccc12 | 16.8% (inactive) |
| Cc1c(CNCCc2ccccc2)c(C(=O)O)c(C)n1-c1ccccc1 | 60.5% (active) |
| CC(=O)NCCc1nc2cc(NC(=O)c3ccccc3)ccc2n1C | -16.5% (inactive) |
| CC(=O)CC(CC(=O)NC1CCCCC1)c1ccccc1 (stereo not drawn) | -2.27% (inactive) |
| CCOc1cccc(/C=C/c2ccc3ccccc3n2)c1OC(C)=O | 132% (active) |
| CC(C)NC(=S)N1CCN(C(c2ccccc2)c2ccccc2)CC1 | 13.7% (inactive) |
| CCOC(=O)c1cccc(NC(=O)CCOc2ccccc2)c1 | 9.76% (inactive) |
| O=C(Nc1ncccc1O)c1ccc(S(=O)(=O)N2CCCC2)cc1 | 2.49% (inactive) |
| CCOC(=O)CNC(=O)CSc1nnc(COc2ccc(Cl)cc2)n1CC | 52.7% (active) |
| Cc1nc(C)c(C(=O)N(c2ccc(C)c(C)c2)C(C(=O)NCc2ccco2)c2ccccc2)s1 (stereo not drawn) | -5.39% (inactive) |
| CCCCn1c(N)c(N(CC(C)C)C(=O)c2cccc(S(=O)(=O)N3CC(C)OC(C)C3)c2)c(=O)[nH]c1=O (stereo not drawn) | -0.424% (inactive) |
| COc1ccc(C(=O)Nc2sc(C)c(C)c2CN2CCOCC2)cc1 | 399% (active) |
| COC(=O)c1sccc1NC(=O)COc1ccc(Cl)cc1 | 65.1% (active) |
| O=C(NCCN1CCOCC1)c1ccc2c(c1)N(Cc1ccc(Cl)cc1)CCS2 | 16.5% (inactive) |
| O=C(COc1ccccc1Cl)Nc1ccccc1C(=O)NC1CC1 | -14.4% (inactive) |
| O=C(CC1SC(N2CCCC2)=NC1=O)Nc1ccc(C(=O)NCCc2ccc(F)cc2)cc1 (stereo not drawn) | -12% (inactive) |
| CC(=O)N/C(=C\c1ccccc1)C(=O)OC(C)C(=O)N(C)c1ccccc1 (stereo not drawn) | 2.37% (inactive) |
| CCN(CC(=O)Nc1c(F)cccc1F)C(=O)c1ccc(Sc2nncn2C)c([N+](=O)[O-])c1 | -3.26% (inactive) |
| O=c1oc(/C=C/c2ccccc2)nc2ccccc12 | -13.5% (inactive) |

| Structure (SMILES) | activation |
| --- | --- |
| Cn1cnnc1SCc1nnc(-c2ccccc2Br)o1 | 1.6% (inactive) |
| O=C(Nc1ccc(F)c([N+](=O)[O-])c1)C1CCCO1 (stereo not drawn) | 9.04% (inactive) |
| COc1cccc(COC(=O)C2CCN(S(=O)(=O)c3ccc(Cl)cc3)CC2)c1OC | -0.23% (inactive) |
| COC(=O)c1ccc(SCc2ccccc2)nc1 | 18.6% (inactive) |
| Cc1ccc(NS(=O)(=O)c2ccc(C(=O)NCCCN3CCOCC3)cc2)cc1 | -3.65% (inactive) |
| CN(c1ccc(C(=O)N2CCc3ccccc3C2)cc1)S(C)(=O)=O | 57.9% (active) |
| CCCCC(=O)N/N=C(\C)CC(=O)Nc1cc(Cl)ccc1OC | 72.1% (active) |
| Cc1ccc(S(=O)(=O)Nc2nc3ccccc3s2)cc1[N+](=O)[O-] | 9.23% (inactive) |
| Cc1nc(-c2ccc(F)cc2)c(CC(=O)Nc2cc(S(=O)(=O)N3CCCCC3)ccc2C)s1 | 44.2% (inactive) |
| CCCn1nc(C(=O)NNC(=O)CCOc2ccccc2OCC)c2ccccc2c1=O | 2.86% (inactive) |
| Cc1ccc(O)c(NC(=O)c2cc(-c3ccco3)on2)c1 | 113% (active) |
| O=C(Nc1ccccc1-c1nc2ccccc2[nH]c1=O)c1cccs1 | -0.37% (inactive) |
| O=C(c1ccncc1)N1CCN(S(=O)(=O)c2cc(C(F)(F)F)cc(C(F)(F)F)c2)CC1 | 4.51% (inactive) |
| Cc1ccc(N2C(=O)SC(N(CC(=O)O)c3ccc(C)cc3)C2=O)cc1 (stereo not drawn) | 96.4% (active) |
| CCN1CCN(C(=O)N(Cc2ccc(Cl)cc2)S(=O)(=O)c2ccc(C)cc2)CC1 | 0.289% (inactive) |
| O=c1[nH]c(CSc2ncc(-c3ccc(F)cc3)n2Cc2ccco2)nc2ccccc12 | 41.8% (inactive) |
| COc1ccc(-c2csc(-c3cccs3)n2)cc1OC | 19.1% (inactive) |
| CCOc1ccc(N=C2SC(C(=O)O)CC(=O)N2C)cc1 (stereo not drawn) | -0.001% (inactive) |
| Nc1nc(Nc2ccccc2)nc(NCCO)c1[N+](=O)[O-] | 12.4% (inactive) |
| CCCC(=O)Nc1nc2ccc(NC(=O)c3c(F)c(F)c(OC)c(F)c3F)cc2s1 | -10.9% (inactive) |
| CCOC(=O)C1=C(CN2CCc3ccccc32)NC(=O)NC1c1cc(C)ccc1C (stereo not drawn) | 15.2% (inactive) |
| CC(Sc1nn(-c2ccc(Cl)cc2)c(=S)s1)C(=O)NCC1CCCO1 (stereo not drawn) | 3.22% (inactive) |
| Cc1ccc(OCCNC(=O)CNC(=O)c2ccc(C)c(C)c2)cc1 | 16.2% (inactive) |
| Cc1cc(C)nc(S/C=C/C(=O)c2ccccc2)n1 | 111% (active) |

| Structure (SMILES) | activation |
| --- | --- |
| CC(=O)Nc1ccc(/C=C/C(=O)c2ccccc2)cc1 | 30.2% (inactive) |
| Cc1ccc2nc(NC(=O)C3CSC4(C)CCC(=O)N34)sc2c1 (stereo not drawn) | 10.5% (inactive) |
| COc1ccccc1-n1ccnc(SCC(=O)NC2CCCCC2)c1=O | -0.123% (inactive) |
| O=C(NN1CCOCC1)c1cccc(F)c1 | 13.3% (inactive) |
| CCCCOc1ccc(-c2ncc(C(=O)OCC)c(N)n2)cc1 | 23.3% (inactive) |
| NC(=O)C1CCN(C(=O)c2cn(-c3ccccc3)nc2-c2cccnc2)CC1 | 32.4% (inactive) |
| CCOC(=O)N1CCN(C(=O)CNC(=O)Cc2ccc(Cl)cc2)CC1 | 9.04% (inactive) |
| COc1ccc(N2CCN(C(=O)COC(=O)c3cccc(S(=O)(=O)Nc4ccccc4OC)c3)CC2)cc1 | 5.51% (inactive) |
| Cc1nnc(N/N=C/c2ccccn2)[nH]c1=O | -18.5% (inactive) |
| COc1ccc(C(=O)CCc2ccccc2O)c(OC)c1 | 58% (active) |
| O=C(NNc1ncnc2c1cnn2-c1ccccc1)c1ccco1 | 13.2% (inactive) |
| CCn1c2ccccc2c2cc(NC(=O)CNC)ccc21 | -4.5% (inactive) |
| CC(C)OC(=O)c1ccc(COc2ccc3ccc(=O)oc3c2)o1 | 65.7% (active) |
| CC(NC(=O)c1cc(-c2ccccc2)on1)c1ccccc1 (stereo not drawn) | 25.2% (inactive) |
| COc1cc(C2C(C(=O)c3cccs3)=C(O)C(=O)N2CCN2CCOCC2)ccc1OCCC(C)C (stereo not drawn) | -4.43% (inactive) |
| NS(=O)(=O)c1ccc(CCNC(=O)CN2C(=O)c3ccccc3S2(=O)=O)cc1 | -4.15% (inactive) |
| O=C1c2cccc3cc(Br)cc(c23)C(=O)N1Nc1ccccc1 | -9.54% (inactive) |
| COc1ccccc1OCC(=O)Nc1ccccc1C(=O)NC1CC1 | 6.1% (inactive) |
| CC(OC(=O)C1CC(=O)N(Cc2ccccc2)C1)C(=O)Nc1ccccc1[N+](=O)[O-] (stereo not drawn) | 8.17% (inactive) |
| COc1ccc(C2CC(c3ccccc3)=NN2C(=O)c2ccc(Cl)c([N+](=O)[O-])c2)cc1 (stereo not drawn) | 73.2% (active) |
| CCOc1cc(/C=C/c2nc3ccccc3c(=O)[nH]2)cc(Br)c1OC | 14.8% (inactive) |
| CCOc1ccc(CCNC(=O)COC(=O)c2c(OC)cccc2OC)cc1OCC | -2.88% (inactive) |
| COc1ccc(-c2cc(C(F)(F)F)nc(S(C)(=O)=O)n2)cc1OC | 236% (active) |
| O=C(COc1coc(CN2CCN(c3ccccc3)CC2)cc1=O)N1CCc2ccccc21 | 1.05% (inactive) |

| Structure (SMILES) | activation |
| --- | --- |
| C(=N\Nc1ccc2ccccc2n1)/c1ccc2c(c1)OCO2 | -41.8% (inactive) |
| Nc1ccc(C(=O)N2CCN(S(=O)(=O)c3ccc(Cl)cc3)CC2)cc1[N+](=O)[O-] | 17.9% (inactive) |
| COc1ccc(C2=NOC(Cn3nc(C(=O)NCc4ccc5c(c4)OCO5)cc3-c3ccccc3)C2)cc1 (stereo not drawn) | 7.07% (inactive) |
| C=CCN1C(=O)C(Cc2cccc(Cl)c2)S/C1=N/N=C/c1ccco1 (stereo not drawn) | 23.1% (inactive) |
| Cc1cccc(NC(=O)c2ccc([N+](=O)[O-])o2)c1 | 56.4% (active) |
| COc1cc(-c2nnc(NC(=O)C3=COCCO3)o2)cc(OC)c1OC | -3.05% (inactive) |
| COc1ccc(-c2cc(C(=O)Nc3ccccc3O)c3ccccc3n2)cc1 | 65.5% (active) |
| Cc1cccc(C)c1OCCN1CCOCC1 | 3.56% (inactive) |
| CC(=O)Nc1cccc(C(=O)OCC(=O)NCc2cc(C)c(O)c(C)c2)c1 | 3.6% (inactive) |
| c1ccc2[nH]c(-c3nc4ccccc4[nH]3)nc2c1 | 77.8% (active) |
| O=C1CC(c2cccc(Cl)c2)CC(O)=C1C=Nc1ccccc1 (stereo not drawn) | 116% (active) |
| COc1ccc(-n2nnnc2CNC(=O)c2ccc3ccccc3c2)cc1 | 3.44% (inactive) |
| O=C(O)CCCCc1nc2ccccc2s1 | 13% (inactive) |
| Cc1cccc(NC(=O)c2sc(-c3ccccc3)nc2-c2ccc([N+](=O)[O-])cc2)c1 | -61.8% (inactive) |
| COc1ccc2c(c1)CCc1c(C(=O)N3CCc4ccccc4C3)noc1-2 | 6.07% (inactive) |
| COc1ccc(/C=C(/NC(=O)c2ccc(C)cc2)c2nc3ccccc3[nH]2)cc1OC | -0.506% (inactive) |
| O=C(OCC1OC(Oc2ccc(O)cc2)C(O)C(O)C1O)c1ccccc1 (stereo not drawn) | -4.63% (inactive) |
| O=[N+]([O-])c1ccc(O)c(/C=N/Nc2ccccc2[N+](=O)[O-])c1 | -10.2% (inactive) |
| O=c1oc2ccccc2cc1-c1csc(Nc2ccc(O)cc2)n1 | 125% (active) |
| O=C(Nc1cccc2c1CCCC2)c1ccc(F)cc1 | -3.19% (inactive) |
| O=C(COC(=O)/C=C/c1nc2ccccc2s1)Nc1ccccc1Oc1ccccc1 | 54.4% (active) |
